Compounds with a hit are over-represented: about 12% of the library has one in this group of screens.
HP1b binding inh – HTS for Inhibitors of HP1-beta Chromodomain Interactions with Methylated Histone Tails; Chromobox protein homolog 1 (Homo sapiens), P83916; AlphaScreen HP1-beta / biotin-H3K9me3 peptide binding; Potency, µM (highest dose often 114 µM), most hits filed as inhibitors; 390,000 compounds, 0.56% hits; AID 540317, 2011; further: nearly all actives have a fitted effect of over 70% in size
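AlphaScreen: HP1-beta (50 nM) preformed 30 min with biotin-H3(1-18)K9me3 peptide (50 nM) in PBS pH 7.4, 0.01% Tween-20. Compound added for 30 min at RT, then streptavidin donor/nickel chelate acceptor beads (10 ug/mL) for 30 min.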
PLK1 PBD inh – qHTS for Inhibitors of PLK1-PDB (polo-like kinase 1 - polo-box domain): Primary Screen | 360,000 compounds, 2.8% hits | Potency, µM, actives largely listed as inhibitors | Plk1 PBD binding of FITC phosphopeptide, fluorescence polarization; further: series mostly up to about 57 µM; nearly all actives have a fitted effect of over 65% in size
BAZ2B block – qHTS Assay for Inhibitors of BAZ2B. AID 504333, 2011. 360,000 compounds, 4.4% hits. Bromodomain adjacent to zinc finger domain protein 2B (Homo sapiens), Q9UIF8. AlphaScreen BAZ2B-H3K14Ac peptide displacement. Potency, µM (top dose mostly 114 µM), usual class: inhibitors; further: nearly all actives have a fitted effect of over 60% in size
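Compounds, titrated to a top concentration of 110 uM, were incubated 30 min at room temperature with preformed BAZ2B/acetyl-K14 H3 peptide complex (50 nM each). Proximity signal was measured by AlphaScreen after 20 min with beads.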
JMJD2A Tudor inh – qHTS Assay for Inhibitors of JMJD2A-Tudor Domain. AID 504339, 2011. AlphaScreen JMJD2A-Tudor / H3K4me3 peptide binding. Potency, µM (series often up to 114 µM), hits mostly inhibitors. Lysine-specific demethylase 4A (Homo sapiens), O75164. 390,000 compounds, 4.4% hits; further: nearly all actives have a fitted effect of over 50% in size
Target sequence (O75164 whole entry, looked up, the tested form may be a part): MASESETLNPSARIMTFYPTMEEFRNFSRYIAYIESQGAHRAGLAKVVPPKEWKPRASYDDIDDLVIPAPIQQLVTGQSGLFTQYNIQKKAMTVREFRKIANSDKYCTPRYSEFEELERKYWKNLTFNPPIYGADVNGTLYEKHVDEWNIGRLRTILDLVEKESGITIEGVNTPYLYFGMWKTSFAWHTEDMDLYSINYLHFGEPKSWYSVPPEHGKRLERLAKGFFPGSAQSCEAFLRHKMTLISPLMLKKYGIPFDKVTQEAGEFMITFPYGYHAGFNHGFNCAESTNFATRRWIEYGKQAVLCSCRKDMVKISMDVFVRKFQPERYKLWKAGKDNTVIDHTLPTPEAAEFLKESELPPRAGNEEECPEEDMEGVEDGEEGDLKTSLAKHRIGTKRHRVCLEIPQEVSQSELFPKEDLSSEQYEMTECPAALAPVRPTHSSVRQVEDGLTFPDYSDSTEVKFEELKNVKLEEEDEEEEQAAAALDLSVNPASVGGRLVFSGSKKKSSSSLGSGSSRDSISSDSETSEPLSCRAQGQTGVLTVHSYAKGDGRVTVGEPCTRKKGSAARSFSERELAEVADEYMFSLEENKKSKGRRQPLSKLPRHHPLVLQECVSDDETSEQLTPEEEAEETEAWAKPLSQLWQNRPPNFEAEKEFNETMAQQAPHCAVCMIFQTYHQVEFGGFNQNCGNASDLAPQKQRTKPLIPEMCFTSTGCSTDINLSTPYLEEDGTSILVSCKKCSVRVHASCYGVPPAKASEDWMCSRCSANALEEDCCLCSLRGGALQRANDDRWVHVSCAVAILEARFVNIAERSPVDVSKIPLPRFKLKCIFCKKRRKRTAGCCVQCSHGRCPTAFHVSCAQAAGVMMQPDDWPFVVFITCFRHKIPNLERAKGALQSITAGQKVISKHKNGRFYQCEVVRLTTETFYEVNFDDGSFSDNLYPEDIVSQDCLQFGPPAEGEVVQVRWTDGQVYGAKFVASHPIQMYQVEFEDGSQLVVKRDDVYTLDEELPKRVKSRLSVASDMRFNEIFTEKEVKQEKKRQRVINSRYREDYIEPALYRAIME
Sfp inh – qHTS Assay for Inhibitors of Bacillus subtilis Sfp phosphopantetheinyl transferase (PPTase); 4'-phosphopantetheinyl transferase ffp (Bacillus subtilis), Q9F4F7; Biochemical Sfp PPTase activity, qHTS; Potency, µM, most hits filed as inhibitors; 310,000 compounds, 3.5% hits;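 further: the enzyme is Sfp with the accession as filed and its product quenches rhodamine fluorescence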
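After 15 min at room temperature with compound, 15 nM Sfp received 5 uM rhodamine-CoA plus 12.5 uM BHQ-2-ybbR (50 mM Hepes pH 7.6, 10 mM MgCl2). Rate came from the fluorescence difference over 30 min, ex 525/em 598 nm.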
G9a block – qHTS Assay for Inhibitors of Histone Lysine Methyltransferase G9a; Histone-lysine N-methyltransferase EHMT2 (Homo sapiens), Q96KQ7; G9a H3K9 monomethylation, AlphaScreen, 2 h; Potency, µM (highest dose often 102 µM), actives largely listed as inhibitors; 350,000 compounds, 8.8% hits; further: nearly all actives have a fitted effect of over 75% in size
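G9a (20 nM) preincubated 15 min RT with compounds, then 500 nM biotinylated H3K9 peptide and 20 uM SAM added; 2 h RT reaction. Monomethyl-H3K9 product detected by AlphaScreen with anti-H3K9me1 antibody, streptavidin donor and anti-rabbit IgG acceptor beads.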
A number is an active result; - = inactive; ? = inconclusive; . = no result given; [ ] = another dose, or the depositor's remark. The call rests on the fitted dose curve; in most records, active means well fitted curve in the direction sought with a large enough effect; inconclusive means small, poorly fitted or top-dose-only effect, or another doubt; inactive means no such curve, though single readings can be large; an effect the other way counts as inactive or inconclusive.

SMILES | HP1b binding inh | PLK1 PBD inh | BAZ2B block | JMJD2A Tudor inh | Sfp inh | G9a block
CCOC(=O)c1cc2c(=O)n3ccccc3nc2n(C(C)C)c1=NC(=O)c1cc2ccccc2o1 | - | . | - | - | . | -
C=CCNc1nc(-c2ccc(O)c(C(N)=O)c2)cs1 | - | 2.99µM | ? | 14.1µM | - | ?
N/C(=N\OC(=O)c1ccc([N+](=O)[O-])cc1Cl)c1ccccn1 | - | - | 56.2µM | ? | - | 20µM
CCOC(=O)NC(=O)COC(=O)c1ccc(Sc2ncn[nH]2)c([N+](=O)[O-])c1 | - | - | 79µM | - | - | 20µM
O=C(Nc1ccn(CCCN2CCC(N3CCOCC3)CC2)c(=O)n1)OCc1ccccc1 | . | - | . | . | . | .
Cc1cccc(C(CC(=O)NCc2ccco2)c2ccccc2)c1O (centres undefined) | - | - | ? | - | - | 45µM
O=C1c2ccccc2C(Nc2ccc3c(c2)OCCO3)N1c1ccccn1 (centres undefined) | - | - | ? | ? | - | -
CC(C)Cn1c(CCC(N)=O)nnc1SC(C)C(=O)Nc1ccc2c(c1)OCO2 (centres undefined) | - | - | - | - | . | -[12.7 µM]
COc1ccc(C2C(=O)N(C3CCCCCC3)CC(=O)N2Cc2ccccc2)cc1 (centres undefined) | - | . | - | - | . | -
CCc1ccc(C(C)NC(=O)Cn2cnc3c(=O)n(C)c(=O)n(C)c32)cc1 (centres undefined) | - | - | - | - | - | -
CN(C)c1ccc(Nc2ncnc3ccc(Br)cc23)cc1 | ? | - | 45µM | 45µM | ? | 10µM
CC(=C\C(=O)O)/C(=C/c1ccco1)C(=O)O | - | - | - | - | - | 45µM
COc1ccc(-c2nc3scc(CCNS(=O)(=O)c4c(C)noc4C)n3n2)cc1OC | - | . | - | - | . | -
Cc1c(Cl)cccc1NC(=S)N(CCN(C)C)C(C)c1ccco1 (centres undefined) | - | - | - | ? | - | ?
FC(F)(F)c1ccccc1NC(=S)N1CCc2ccccc2C1 | - | - | - | - | - | -
COc1cccc(/C=C2\CC(C)Cc3c2nc2ccccc2c3C(=O)O)c1OC (centres undefined) | - | - | - | - | 32µM | 50µM
Cc1ccc(NS(=O)(=O)c2ccc(-c3cnc(C4CC4)o3)cc2)c(C)c1 | - | - | - | ? | - | -
CCN(CC)c1ccc(/C=N/N2CCN(c3ccccc3OC)CC2)cc1 | 14µM | - | 32µM | 32µM | - | 8.9µM
Cn1cccc1Cc1nnc(SCC(=O)N2CCOCC2)n1CCc1ccccc1 | - | - | - | - | - | 45µM
O=C(Nc1cccc(-c2cn3c(n2)SCC3)c1)c1ccc(Br)o1 | - | - | 56.2µM | - | - | 7.94µM
C#CCOCCOCCOCCNc1nc(N2CCN(C(=O)CCCCCCCCCCNC(=O)[C@H](CCCCN)n3cc(CCCC(=O)O)nn3)CC2)nc(N2CCN(C(=O)CCCCCCCCCCNC(=O)[C@@H]([C@H](C)O)n3cc(C)nn3)CC2)n1 | - | - | - | ? | . | -[2.33 µM]
COc1ccc(CN2C(=O)C(CC(=O)NCc3ccco3)CC(C(=O)N3CCOCC3)=C2C)cc1 (centres undefined) | . | - | . | . | . | .
CC(=O)Nc1ccc2sc(C)nc2c1 | - | - | - | - | - | .
C=CCN1C(=O)C(CC(C)C)NC1=S (centres undefined) | . | . | . | . | - | -[12.7 µM]
CCNC(=O)C1CCN(S(=O)(=O)c2ccc(F)cc2)CC1 | - | 21.2µM | - | 25.1µM | - | -
SMILES | HP1b binding inh | PLK1 PBD inh | BAZ2B block | JMJD2A Tudor inh | Sfp inh | G9a block
COc1ccc(-n2cc(CNCc3cnc4ccccn34)c(-c3cccc(F)c3)n2)cc1 | - | - | 45µM | -[11.4 µM] | ? | .
Cc1ccc(-c2nn(-c3ccccc3)c3[nH]c(=O)c(CNCCN(C)C)cc23)cc1 | . | . | - | . | ? | -[12.7 µM]
O=C(Cc1ccc(Cl)c(Cl)c1)Nc1ccc(S(=O)(=O)Nc2ncccn2)cc1 | - | - | - | 20µM | - | ?
O=C(Nc1ccc(N2CCOCC2)c(Cl)c1)c1ccc(Cl)cc1 | - | - | - | - | - | -
Fc1ccc(C2c3cccn3CCN2C(=S)Nc2cccc(Br)c2)cc1 (centres undefined) | - | - | - | - | - | 71µM
O=C(COc1cccnc1[N+](=O)[O-])N1CCC(Cc2ccccc2)CC1 | - | - | . | - | . | .
O=C(COc1cccc(Oc2ccccc2)c1)Nc1ncccn1 | - | - | - | - | - | ?
Cc1ccc(S(=O)(=O)Cc2sc3ccccc3[n+]2C)cc1 | - | - | 50.1µM | 22.4µM | - | 44.7µM
CC(=O)NCc1ccc(S(=O)(=O)N2CCCN(C)CC2)cc1 | - | 3.77µM | - | 25.1µM | - | 79.4µM
CCC(=O)NNc1ncnc2ccccc12 | - | ? | - | - | - | -
N/C(=N\OC(=O)c1ccc(Cl)cc1[N+](=O)[O-])c1ccccn1 | - | - | - | ? | - | .
O=C(CCc1nc2ccccc2c(=O)[nH]1)Nc1cc(Cl)ccc1N1CCCC1 | - | - | - | - | . | 14.1µM
COCCn1c(-c2ccc(-c3ccccc3Cl)o2)nc2c1c(=O)[nH]c(=O)n2CC(C)C | - | - | - | - | 18µM | 22µM
C/C(=N\NC(=O)c1cc(C2CC2)nc2ccccc12)c1ccc(C)s1 | - | - | - | - | - | 39.8µM
CC[C@H](C)[C@@H](C(=O)NCCCCCCCCCCC(=O)N1CCNCC1)n1cc(CCCCN=C(N)N)nn1 | - | - | - | - | . | -[2.33 µM]
COc1cc(/C=C2/C(=O)NN(c3ccc(F)cc3)C2=O)cc(Cl)c1O | ? | 29.9µM | 31.6µM | 31.6µM | 44.7µM | 28.2µM
Cc1ccccc1C(=O)NCC(=O)OC1CCCCC1=O (centres undefined) | - | - | - | - | . | -
COCCCNCCCCOc1ccc(Br)cc1C | ? | - | ? | 20µM | - | 10µM
O=[N+]([O-])c1cc2oc3c(c2c(C=NCc2ccncc2)c1O)CCCC3 | ? | ? | 35µM | 56µM | ? | ?

High-throughput results as filed in PubChem.
